High-throughput results from PubChem BioAssay.
NS1 function inh – qHTS Assay for Inhibitors of Influenza NS1 Protein Function. 270,000 tested, 0.4% active. Potency, µM (series often up to 46.1 µM), for the others: at the highest dose activity, positive = more growth; calls by dose curve; note: potency is the fitted concentration of half-maximal effect; actives are rising curves; nearly all actives have a fitted effect of over 50% in size
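A cell-based growth assay was used: compounds that relieve NS1-induced slow growth of budding yeast raise OD600. Assay medium was yeast nitrogen base with ammonium sulphate and -URA supplement, pH 6.0, with 2% galactose.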
Giardia FBPA inh – qHTS Assay for Inhibitors of Fructose-1,6-bisphosphate Aldolase from Giardia Lamblia; A8B2U2; purified Giardia FBPA; Potency, µM (top dose mostly 59.6 µM), without a hit: top-dose activity, negative = inhibition, most hits filed as inhibitors; 290,000 tested, 0.71% active; AID 2451, 2010; note: potency is the fitted concentration of half-maximal effect; % is set by controls: 0 for no effect and ±100 for the full control effect; nearly all actives have a fitted effect of over 55% in size
Target sequence (A8B2U2 whole entry, looked up): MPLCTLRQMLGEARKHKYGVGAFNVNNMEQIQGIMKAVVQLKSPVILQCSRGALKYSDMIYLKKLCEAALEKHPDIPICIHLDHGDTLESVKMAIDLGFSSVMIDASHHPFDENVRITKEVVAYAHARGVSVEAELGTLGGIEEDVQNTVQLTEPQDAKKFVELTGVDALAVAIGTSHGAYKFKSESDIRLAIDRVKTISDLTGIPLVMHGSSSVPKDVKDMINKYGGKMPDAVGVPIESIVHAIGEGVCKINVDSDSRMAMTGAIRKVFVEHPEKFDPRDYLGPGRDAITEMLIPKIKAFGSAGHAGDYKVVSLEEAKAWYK
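40 nM FBPA preincubated 10 min at RT with compound (up to 57.5 uM final), then substrate plus GAPDH/TPI/NAD/arsenate coupling and diaphorase/resazurin added. Fluorescence read after 20 min at RT, 525/598 nm.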
SARS PLpro yeast-1 – qHTS of Yeast-based Assay for SARS-CoV PLP | S. cerevisiae expressing SARS-CoV PLpro, growth rescue | Potency, µM (series often up to 32.9 µM), without a hit: top-dose activity, positive = growth rescue, actives largely listed as activators | 330,000 tested, 0.19% active; calls by dose curve; note: potency is the fitted concentration of half-maximal effect; 0% is about no effect; nearly all actives have a fitted effect of over 55% in size
AmpC inh no detg – qHTS Inhibitors of AmpC Beta-Lactamase (assay without detergent); P00811; AmpC nitrocefin hydrolysis, absorbance 480 nm, 0.0001% Triton; Potency, µM (titrated, usually from 57.1 µM), without a hit: at the highest dose activity change, negative = inhibition, actives largely listed as inhibitors; 330,000 tested, 0.52% active;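 note: potency is the fitted concentration of half-maximal effect; plate controls were no compound for no effect and no enzyme for full effect; nearly all actives have a fitted effect of over 20% in size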
Target sequence (P00811 whole entry, looked up): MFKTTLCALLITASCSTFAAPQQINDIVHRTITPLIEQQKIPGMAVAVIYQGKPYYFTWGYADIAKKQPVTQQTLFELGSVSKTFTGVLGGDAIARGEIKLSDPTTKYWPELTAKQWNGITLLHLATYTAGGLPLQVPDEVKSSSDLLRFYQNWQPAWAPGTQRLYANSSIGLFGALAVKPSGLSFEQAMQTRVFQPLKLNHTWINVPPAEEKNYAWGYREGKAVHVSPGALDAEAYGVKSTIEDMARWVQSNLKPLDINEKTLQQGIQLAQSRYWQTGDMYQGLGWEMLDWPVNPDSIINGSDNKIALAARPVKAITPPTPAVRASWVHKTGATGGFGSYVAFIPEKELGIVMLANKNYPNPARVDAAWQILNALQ
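20 mM phosphate pH 7.0 + 0.01% (detergent screen) or 0.0001% Triton X-100; 5.3 nM AmpC reagent; cpd preinc 15 min RT; nitrocefin (800 uM stock) to start; A480 q20 s × 4 min; Activity was normalised to no-enzyme and no-compound control wells.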
AmpC detergent – qHTS Inhibitors of AmpC Beta-Lactamase (assay with detergent); P00811; AmpC hydrolysis of nitrocefin, absorbance 480 nm, 0.01% Triton; Potency, µM (series often up to 114 µM), for inactives: top-dose activity change, negative = inhibition, usual class: inhibitors; 370,000 tested, 0.041% active; AID 485294, 2010;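 note: potency is the fitted concentration of half-maximal effect; 0% = no-compound wells and -100% = no-enzyme wells; nearly all actives have a fitted effect of over 25% in size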
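20 mM phosphate pH 7.0 + 0.01% (detergent screen) or 0.0001% Triton X-100; 5.3 nM AmpC reagent; cpd preinc 15 min RT; nitrocefin (800 uM stock) to start; A480 q20 s × 4 min; Activity was normalised to no-enzyme and no-compound control wells.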
SARS PLpro yeast-2 – qHTS of Yeast-based Assay for SARS-CoV PLP: Hit Validation | shares compounds with SARS PLpro yeast-1 | yeast expressing SARS-CoV PLpro, growth phenotype rescue | calls only | 1,000 tested, 19% active | AID 652038, 2013; call rule not given here
* marks the source's active call; other numbers are inactive results; i = inactive; ? = inconclusive; nt = not tested or not shown; + = active, no number. Hits are enriched below; roughly 1.4% of the tested compounds scored in any of these assays. Unless noted, calls come from the whole dose curve; as a rule, active = well fitted curve in the direction sought with a large enough effect; inconclusive = small, poorly fitted or top-dose-only effect, or another doubt; inactive = no such curve, though single readings can be large; an effect the other way counts as inactive or inconclusive.

SMILES	NS1 function inh	Giardia FBPA inh	SARS PLpro yeast-1	AmpC inh no detg	AmpC detergent	SARS PLpro yeast-2
O=C(CCl)Nc1nc(-c2ccco2)c(-c2ccco2)s1	-28%	-27%	-29%	-25%	-11%	nt
Cc1ccc2nc(NC(=O)C3CCN(S(=O)(=O)c4cc([N+](=O)[O-])ccc4Cl)CC3)sc2c1	?	-20%	5%	?	-5%	nt
CCOC(=O)Cn1c(=O)oc2cc(S(=O)(=O)NCCCc3ccccc3)ccc21	-10%	1%	9%	-9%	?	nt
COc1ccc(C(=O)N/C(N)=N/c2nc3ccccc3o2)cc1	-1%	11%	-5%	-40%	?	nt
Cc1noc(C(=O)N2CC3(C)CC2CC(C)(C)C3)c1Cl (stereo not given)	?	3%	4.5µM*	-2%	-2%	i
COc1ccc(NC(=S)NNC(=O)COc2ccc(Cl)cc2Cl)cc1	17%	?	-16%	-18%	9%	nt
CSc1ccc(S(=O)(=O)NCc2ccccc2Cl)cc1	-10%	-2%	-6%	-34%	-1%	nt
Cc1ccc(S(=O)(=O)c2cc3ccccc3oc2=Nc2ccc3c(c2)OCO3)cc1	-4%	-2%	2%	-13%	5%	nt
Cc1cc(C(=O)N/N=C/c2cn[nH]c2-c2ccccc2)cs1	19%	4%	-12%	-46%	7%	nt
CC(C)c1ccc(S(=O)(=O)N2CCC(C(=O)N3CCC3)CC2)cc1	nt	nt	-9%	17%	?	nt
CC(/C=N/NC(=O)c1cc(-c2ccc(C)o2)[nH]n1)=C\c1ccccc1	14%	2%	5%	-42%	-7%	nt
CCOc1cc(CNCCc2ccccc2)ccc1OCC(=O)NC(C)(C)C	1%	-5%	18µM*	21%	-4%	i
Cc1ccc(-c2noc(CNS(=O)(=O)c3ccc(F)cc3)n2)cc1	nt	nt	nt	nt	19%	nt
COc1ccc(S(=O)(=O)N(CC(=O)N2CCN(c3ccccc3OC)CC2)c2ccccc2)cc1	?	-6%	4.5µM*	139%	-6%	i
COC(=O)C1=C(CS(=O)(=O)c2ccc(Cl)cc2)NC(=O)NC1c1ccc(O)c(OC)c1 (stereo not given)	6%	0%	0%	-25%	-13%	nt
COc1cccc(C(=O)Oc2c(CN3CCOCC3)cc(Cl)c3cccnc23)c1	-11%	3%	?	39%	-5%	i
CC(C)C(=O)NC(c1cccc([N+](=O)[O-])c1)c1ccc2cccnc2c1O (stereo not given)	nt	?	3.2µM*	-27%	?	i
CCCC(=O)Nc1nc2c(OC)ccc(OC)c2s1	-60%	-12%	-1%	-26%	2%	nt
CCCCC(=O)NC(c1ccc(N(CC)CC)cc1)c1ccc2cccnc2c1O (stereo not given)	-88%	?	4µM*	-46%	7%	?
CC(C)(C)OC(=O)N1CCN(CCNC(=O)c2ccccc2)CC1	-2%	3%	-2%	17%	3%	nt
CCOC(=O)C1=C2SCC(=O)N2C(N)=C(C#N)C1	11%	-1%	?	-12%	-8%	i
Cc1nn(C)cc1/C=N/NC(=S)Nc1ccc(Cl)cc1Cl	8%	-6%	?	-5%	-16%	+
COc1cc(C(=O)NC(=S)NNC(=O)c2cnccn2)cc(OC)c1OC	-31%	?	?	-15%	0%	i
CCN(CC(=O)Nc1ccc(NC(C)=O)cc1)CC(=O)Nc1cccc(Cl)c1	-1%	-5%	1%	-10%	2%	nt
COc1ccc(OC)c2nc(-c3ccncc3)ccc12	-1%	6%	1%	-3%	-16%	nt
SMILES	NS1 function inh	Giardia FBPA inh	SARS PLpro yeast-1	AmpC inh no detg	AmpC detergent	SARS PLpro yeast-2
CCc1ccc(C(C(=O)NCc2ccc(OC)cc2)N(CCOC)C(=O)Cc2cccs2)cc1 (stereo not given)	-43%	-4%	-16%	0%	-6%	nt
CCOc1ccc(NC(=O)c2cc(S(=O)(=O)N3CCCCC3)c[nH]2)cc1	13%	2%	6%	-24%	-14%	nt
CCCCc1ccc(NC(=S)NCc2ccccc2OC)cc1	-5%	0%	23%	-27%	8%	nt
O=C(NCCc1ccncc1)C12CC3CC(CC(C3)C1)C2	-1%	4%	-7%	-16%	-8%	nt
C1CCC(Nc2nnnn2C2CCCCC2)CC1	3%	-1%	3%	-15%	-11%	nt
Cc1ccc(SCCN2CCN(Cc3ccccc3)CC2)cc1	-1%	?	-2%	35%	?	nt
Cn1c(SCC(=O)Nc2ccc(Br)cc2)nc(O)cc1=O	?	6%	3%	-43%	8%	nt
Cc1ccc(C2CC(=O)C(C=NCCN3CCN(C(=S)Nc4ccccc4)CC3)=C(O)C2)cc1 (stereo not given)	-5%	8%	-1%	199%	1%	nt
CCOc1ccc(CNC(=O)C2CCN(S(=O)(=O)c3ccc4c(c3)CCCC(=O)N4)CC2)cc1	3%	-10%	?	44%	-11%	+
S=C(Nc1ccc(Cl)cc1)N(CCCN1CCOCC1)Cc1cccs1	-9%	-1%	2%	49%	0%	nt
O=C1CCC(C(=O)N2CCC(O)CC2)CN1CCc1ccc(Cl)cc1 (stereo not given)	6%	nt	-1%	-6%	2%	nt
CCn1cc(S(=O)(=O)Nc2nc3ccc(OC)cc3s2)cn1	2%	nt	1%	-10%	-14%	nt
CC(C)Oc1ccc(/C=N/NC(N)=S)cc1	-6%	?	?	-15%	-11%	+
O=C(NNC1=C(C(=O)C(F)(F)F)CCC1)c1cccc(O)c1	7%	0%	14µM*	-37%	?	i
CCOC(=O)C(Cc1ccccc1)C(=O)Nc1cccc(C)c1 (stereo not given)	-18%	1%	22µM*	-15%	?	i
CCOC(=O)C1=C(COC(=O)C2CC(=O)N(c3ccc(C)cc3)C2)NC(=O)NC1C (stereo not given)	nt	nt	1%	-8%	?	nt
CCOC(=O)C1CCN(c2c(NCCN3CCCCC3C)c(=O)c2=O)CC1 (stereo not given)	-8%	-5%	-1%	-41%	-11%	nt
Cc1ccc(NC2=CC(=O)C(=O)c3ccccc32)c(C)c1	nt	nt	-7%	-14%	-6%	nt
Cc1cc(C(=O)CSc2n[nH]c(N)n2)c(C)n1-c1ccc2c(c1)OCO2	27%	5%	4%	-38%	-10%	nt
